# Assay outcomes: PubChem, National Center for Advancing Translational Sciences (NCATS)
# ELG1 DNA repair – inhibitors of ELG1-dependent DNA repair in HEK293T cells. 330,000 tested, 2.3% active. AID 504467. Potency, µM (doses to about 46.1 µM), actives largely listed as inhibitors. HEK293T ELG1-luciferase reporter, luminescence, 16 h; DNA damage induced by 5-fluorouridine; note: nearly all actives have a fitted effect of over 55% in size
#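 5-Fluorouridine DNA damage + compound/DMSO, 2,000 cells/well, 16 h, 37 °C/5% CO2. ONE-Glo, 30 min RT, luminescence. Readout = decrease in reporter signal.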
# KB-V1 cytotox – KB-V1 MDR subline cytotoxicity; KB-V1 MDR cells viability, CellTiter-Glo, 72 h; Potency, µM (highest dose often 46.1 µM), most hits filed as cytotoxic; 400,000 tested, 3.4% active; AID 1347076; note: nearly all actives have a fitted effect of over 60% in size
#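 Readout: CellTiter-Glo luminescence, 10 min after addition. Cells: KB-V1 MDR subline, 72 h at 37 degrees C with compound. Analysis: corrected, normalized data fitted to concentration-effect curves.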
# KB-3-1 tox – kills parental KB-3-1 adenocarcinoma cells; KB-3-1 viability, CellTiter-Glo ATP luminescence, 72 h; Potency, µM (top dose mostly 46.1 µM), usual class: cytotoxic; 400,000 tested, 1.4% active; note: nearly all actives have a fitted effect of over 60% in size
#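 Viability of parental KB-3-1 cells, measured by CellTiter-Glo luminescence, followed a 72 h incubation at 37 °C with pinned compounds in phenol-red-free DMEM containing 10% FBS.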
# SW480 rereplic – inducers of DNA re-replication in SW480 colon cancer cells. SW480 DNA re-replication, Hoechst DNA content imaging, 48 h. Potency, µM (highest dose often 46.1 µM), most hits filed as activators. 340,000 tested, 1.8% active. AID 624297; note: nearly all actives have a fitted effect of over 55% in size
#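 Quantitative HTS format with DMSO vehicle controls; 48 hr drug incubation at 37 C, then 40 min Hoechst staining and scanning imager measurement at 405 nm excitation.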
# MCF10A rereplic – induces DNA re-replication in MCF 10a normal breast cells. Potency, µM (top dose mostly 46.1 µM), usual class: activators. 350,000 tested, 2.9% active. AID 624296. MCF 10A DNA re-replication, Hoechst nuclear intensity, 48 h; note: nearly all actives have a fitted effect of over 50% in size
# Numbers stand for hits; - = inactive; ? = inconclusive; . = no result shown; [ ] = another dose, or the depositor's remark. Only some compounds are listed: those with a hit (about 8.1% of all), similar ones and a draw of the others. Calls come from the whole dose curve; as a rule, active = well fitted curve in the direction sought with a large enough effect; inconclusive = small, poorly fitted or top-dose-only effect, or another doubt; inactive = no such curve, though single readings can be large; an effect the other way counts as inactive or inconclusive.
SMILES,ELG1 DNA repair,KB-V1 cytotox,KB-3-1 tox,SW480 rereplic,MCF10A rereplic
Cc1ccc2c(c1)C(c1ccccc1)N(C(=O)c1cccc([N+](=O)[O-])c1)CC(=O)N2 (stereo unspecified),13µM,-,-,-,-
COCCN(CCOC)c1nc(-c2ccccc2)nc2ccccc12,25.9µM,-,-,-,-
Cc1ccc(C#N)c(SCC(=O)Nc2nccs2)n1,?,-,-,16µM,?
CC(C)(C)OC(=O)C[C@@H]1C/C=C\C[C@@H](CC(=O)N(CCO)Cc2ccccc2)C(=O)NC[C@@H](c2ccccc2)OC1=O,?,?,-,-,-
NS(=O)(=O)c1ccc(CCNC(=O)CSc2nc3c(sc(=S)n3-c3ccccc3)c(=O)[nH]2)cc1,.,-,-,.,.
CC[C@H](C)[C@@H]1OC(=O)[C@@H](C)[C@@H](CC)NC(=O)[C@H](C)N(C)C(=O)C(C)(C)C(=O)C(C)NC(=O)[C@H](Cc2ccccc2)N(C)C(=O)[C@H](C(C)C)N(C)C(=O)CNC(=O)[C@H](CC(C)C)N(C)C(=O)CNC1=O (stereo partly specified),.,-,1.2µM,.,.
COc1ccc(-c2noc(-c3ccc(NC(C)c4ccccc4)c([N+](=O)[O-])c3)n2)cc1OC (stereo unspecified),.,-,-,.,.
O=C(Oc1c(Cl)cc(Cl)c2cccnc12)N1CCOCC1,-,-,-,-,-
O=C(Nc1cccn(Cc2c(Cl)cccc2Cl)c1=O)c1ccc(Cl)cc1Cl,-,16µM,21µM,-,-
CCc1cc2c(=O)[nH]c(-c3ccccn3)nc2s1,?,?,12µM,6.5µM,12µM
Cc1cc(-c2ccccc2)n(-c2ccc(C(=O)N3CCN(c4ncccn4)CC3)cc2)n1,6.5µM,2.9µM,?,-,-
C=C[C@@H]1c2cc(C)ccc2N(S(=O)(=O)c2ccc(C)cc2)[C@H](c2ccc(C(=O)OC)cc2)C1(C#N)C#N,.,-,-,.,.
CC1COc2ccccc2N1C(=O)c1ccc(Cl)cc1 (stereo unspecified),-,-,-,-,-
CCn1c(=O)cc(SCC(=O)Nc2ccc(C)cn2)c2ccccc21,?,?,-,?,10µM
N#C/C(=C\c1c(N2CCCCC2)nc2ccccn2c1=O)S(=O)(=O)c1ccccc1,-,-,-,-,-
CN(Cc1ccccc1C(F)(F)F)C(=O)C1CCC(=O)N(CC2CCCCC2)C1 (stereo unspecified),.,?,-,.,.
COc1cc(/C=C2\SC(=Nc3ccccc3OC)NC2=O)ccc1O,?,?,18.4µM,20.6µM,8.2µM
N=c1c(C(=O)NC2CCCCC2)cc2c(=O)n3ccccc3nc2n1CCc1ccccc1,?,-,-,2.3µM,2.6µM
Cc1cc(C)cc(NC(=O)COCc2cc(-c3ccc4c(c3)OCO4)on2)c1,.,-,-,.,.
COc1ccc(OCC(O)Cn2c(=N)n(CCN3CCCCC3)c3ccccc32)cc1 (stereo unspecified),?,-,?,?,26µM
Cc1ccc(-c2nn(C)c(=O)c3ccccc23)cc1CNC(=O)c1ccccc1,16µM,?,-,-,-
Cc1ccc(OCC(=O)Nc2ccc(Cl)c(-c3nc4ncccc4o3)c2)cc1C,.,?,-,.,.
N#CC(C(O)c1ccccc1)N1CCOCC1 (stereo unspecified),.,-,-,.,.
Cc1nc(SCc2ccc(OCCC(C)C)cc2)n[nH]1,?,-,-,23µM,-
Cc1ccc(NC(=O)CSc2nc(=O)n(Cc3ccncc3)c3c2CCC3)c(C)c1,-,-,-,-,-
SMILES,ELG1 DNA repair,KB-V1 cytotox,KB-3-1 tox,SW480 rereplic,MCF10A rereplic
COc1ccccc1Nc1nc(-c2c(C)nc3ncccn23)cs1,-,7.3µM,?,?,-
CCn1c2ccccc2c2cc(NC(=O)CSc3nnc(-c4cccc(C)c4)o3)ccc21,?,?,23.1µM,?,?
CCOC(=O)N1CCc2c(sc3c2C(=O)NC(c2ccc(C(=O)OC)cc2)N3)C1 (stereo unspecified),.,-,-,.,.
CCCN(CC(=O)Nc1cc(Cl)ccc1Cl)C(=O)/C=C/c1cc(OC)ccc1OC,?,-,-,?,21µM
CCNc1ccc(Br)cc(C(=O)/C=C/c2ccccc2Cl)c1=O,.,23.1µM,?,?,?
CCn1cnc2c1c(=O)n(Cc1cccc(Br)c1)c(=O)n2Cc1ccccc1,?,18µM,?,-,-
O=C(Nc1cc(S(=O)(=O)N2CCOCC2)ccc1N1CCCC1)c1ccc2c(c1)S(=O)(=O)c1ccccc1C2=O,10µM,-,-,-,-
CCC(C)(C)n1nnnc1C(c1cc2cc(C)cc(C)c2[nH]c1=O)N1CCCC1 (stereo unspecified),15µM,-,-,-,?
Cc1ccc(-c2nnc(CSc3nnc(COc4ccccc4)n3-c3ccccc3)o2)cc1,?,-,-,-,12µM
N#CC1=C(N)N2C(=C(C#N)C1c1ccccc1)Sc1ccccc12 (stereo unspecified),-,.,.,.,.
CC(=O)c1cccc(NC(=O)CSc2nc(N3CCCCC3)nc(N3CCCCC3)n2)c1,?,-,-,2.2µM,-
CC1CCN(CCC(=O)Nc2ccc(F)c(F)c2)CC1,-,?,-,-,-
Cc1ccc(S(=O)(=O)CCC(=O)N(Cc2nnc(-c3ccc(Cl)cc3)o2)C2CC2)cc1,-,?,-,-,-
O=C1CC(/C=C/c2ccccn2)=Nc2ccccc2N1,?,?,18µM,?,-
CCOc1ccccc1Nc1nnc(-c2cc3cc(OC)ccc3oc2=O)s1,.,?,-,.,.
CCCCNC(=O)c1cc2c(=O)n3cccc(C)c3nc2n(Cc2ccccc2)c1=N,-,-,-,-,-
COc1ccccc1N1CCN(C2CCCN(C(=O)CCc3c(C)noc3C)C2)CC1 (stereo unspecified),-,-,-,-,-
Cc1sc(NC(=O)c2ccco2)c(C(c2ccncc2)N2CCOCC2)c1C (stereo unspecified),-,-,-,-,-
CCc1cc(=O)[nH]c(SCC(=O)NCc2ccc3c(c2)OCO3)n1,-,-,-,-,-
COc1ccc(N2CCN(C(=O)c3cc([N+](=O)[O-])ccc3N3CCN(CCO)CC3)CC2)cc1,-,.,.,-,-
O=C(Nc1ccccc1Cl)c1ccc2c(=O)n3c(nc2c1)CCC3,?,-,-,-,-
CN(C(=O)C(C)(C)C)c1ccc(OCC(=O)N2CCc3ccccc3C2)cc1,?,4.6µM,?,-,-
COc1ccc(CC(=O)O/N=C(\N)c2ccc(C)cc2)cc1,?,-,-,-,-
COCCn1c(N)c(C(=O)NCc2cccs2)c2nc3ccccc3nc21,?,?,?,?,8.2µM
CC(=O)Nc1cc(-c2ccccc2)ccc1O,-,-,-,-,-
COc1ccc(NS(=O)(=O)c2cc(NC(=O)c3sccc3C)ccc2N2CCOCC2)cc1,?,-,7.31µM,?,?
O=C(CSc1nnc(-c2ccccc2)n1Cc1ccco1)NCc1ccc2c(c1)OCO2,16µM,-,-,-,-
COc1c(O)cccc1[C@@H](O)C1CCN(CCc2ccc(F)cc2)CC1,.,-,-,-[9.22 µM],-
